# Reference: PubChem BioAssay
# Inconclusive results are not listed. Calls of active or inactive are those of the source. Rule as the data show it, unless noted: active = inhibition above about 80%; inactive = the rest.
# What was measured:
# [1] = growth inhibition of DIPG glioma cells, dose response, cell-based, SU-DIPG-XVII, MIPE5.0, CellTiter-Glo, qHTS (AID 1347060; cut-off not given, nearly all actives have AC50 up to about 26 µM;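 also: cells exposed to compound for 48 hours before viability readout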); conditions: SU-DIPG-XVII viability, CellTiter-Glo ATP luminescence
# [2] = viability loss in pontine glioma line – cell-based, SU-DIPG-XXV, MIPE5.0, CellTiter-Glo, qHTS, dose response (AID 1347065; cut-off not given, nearly all actives have AC50 up to about 26 µM;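 also: cells exposed to compound for 48 hours before ATP readout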); conditions: CellTiter-Glo ATP luminescence
# [3] = JHH-DIPG-1 glioma cell viability, MIPE5.0 library, CellTiter-Glo luminescence, qHTS (AID 1347067; cut-off not given, nearly all actives have AC50 up to about 26 µM;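 also: cells exposed to compound for 48 hours before readout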); conditions: JHH-DIPG-1 glioma viability, CellTiter-Glo ATP luminescence
# [4] = LFS_MB_P medulloblastoma growth inhibition, cell-based, chromothripsis tumors, cisplatin or BGB combos (AID 1671449); conditions: LFS_MB_P medulloblastoma cells;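 also: cells exposed for 96 hours; 0% = vehicle DMSO and 100% = killing by high DMSO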
# [5] = HDN33 neuroblastoma growth inhibition, cell-based, chromothripsis tumors, cisplatin or BGB combos (AID 1671450); conditions: HDN33 neuroblastoma cells, stronger effect = higher value;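 also: cells exposed to compound for four days; 0% = vehicle DMSO and 100% = cell killing by high DMSO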
# [6] = ICB984 medulloblastoma cell growth inhibition, synergistic combos for chromothripsis tumors, cisplatin or BGB combos (AID 1671451; call rule not given here;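 also: cells exposed for 96 hours before readout; 0% = vehicle DMSO and 100% = killing by high DMSO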); conditions: ICB984 medulloblastoma cells, drug combinations, stronger effect = higher value
# [7] = LFS_MB_1R medulloblastoma cell growth inhibition, synergistic combos for chromothripsis tumors, cisplatin or BGB combos (AID 1671452); conditions: LFS_MB_1R medulloblastoma cells, stronger effect = higher value;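 also: cells exposed for 96 hours before readout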
# [8] = HTB85 osteosarcoma cell growth inhibition, synergistic combos for chromothripsis tumors, BGB or cisplatin IC20 combos (AID 1671453); conditions: HTB85 osteosarcoma cells, drug combinations, stronger effect = higher value;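 also: cells exposed for 96 hours before readout; 0% = vehicle DMSO and 100% = high DMSO killing control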
# [9] = CRL2098 osteosarcoma cell growth inhibition, synergistic combos for chromothripsis tumors, BGB or cisplatin IC20 combos (AID 1671454); conditions: CRL2098 osteosarcoma cells, drug combinations, stronger effect = higher value;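 also: cells exposed for 96 h before readout; 0% = vehicle DMSO and 100% = killing by high DMSO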
# [10] = HD-MB03 medulloblastoma cell growth inhibition, synergistic combos for chromothripsis tumors, BGB or cisplatin IC20 combos (AID 1671455; in the data active = inhibition above about 83%;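 also: 0% = vehicle DMSO and 100% = high DMSO as cytotoxic control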); conditions: HD-MB03 medulloblastoma cells, stronger effect = higher value
# [11] = UWB1.289 ovarian carcinoma cell growth inhibition, synergistic combos for chromothripsis tumors, BGB or cisplatin combos (AID 1671456); conditions: UWB1.289 ovarian carcinoma cells, stronger effect = higher value;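 also: cells exposed to compound for four days; 0% = vehicle DMSO and 100% = killing by high DMSO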
# [12] = LFS_MB_2R medulloblastoma cell growth inhibition, synergistic combos for chromothripsis tumors, cisplatin combos (AID 1671457); conditions: LFS_MB_2R medulloblastoma cells, stronger effect = higher value;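 also: cells exposed to compound for four days before readout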
# [13] = MDA-MB-436 breast carcinoma cell growth inhibition, synergistic combos for chromothripsis tumors, BGB or cisplatin combos (AID 1671458; call rule not given here;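 also: cells exposed for 96 hours; 0% = vehicle DMSO and 100% = killing by high DMSO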); conditions: MDA-MB-436 breast carcinoma growth inhibition, drug combinations, stronger effect = higher value
# [14] = UWB1.289_BRCA1 ovarian cancer growth, cell-based, BGB or cisplatin combinations (AID 1671459); conditions: UWB1.289 BRCA1 ovarian carcinoma, drug combinations, stronger effect = higher value
# [15] = human astrocyte viability loss, single and combined drugs, cytotoxicity control for chromothriptic childhood tumor combination screen, cell-based, BGB or cisplatin IC20 combos (AID 1671460); conditions: Human astrocytes, drug combinations, stronger effect = higher value;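 also: cells exposed to compounds for 96 hours before viability readout; 0% = vehicle and 100% = killing control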
# [16] = growth inhibition of BT084 medulloblastoma cells, cell-based, ICGC_MB145, cisplatin and BGB IC40 combos (AID 1671461); conditions: drug combinations, stronger effect = higher value;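 also: cells exposed to drugs for 96 hours; 0% = vehicle DMSO and 100% = high DMSO full killing control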
# [17] = growth inhibition of RCMB18 medulloblastoma cells, cell-based, cisplatin and BGB IC40 combos (AID 1671462); conditions: stronger effect = higher value;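 also: cells exposed to compound for four days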
# [18] = growth inhibition of CRL1545 osteosarcoma cells, cell-based, cisplatin and BGB IC20 combos (AID 1671464); conditions: stronger effect = higher value;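 also: cells exposed to compound for 96 hours before readout; 0% = vehicle DMSO and 100% = high DMSO killing control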
# [19] = measured here: combination with BGB IC40, at 0.05 µM
# [20] = measured here: with BGB IC20 combination, at 0.5 µM
# [21] = measured here: with cisplatin IC20 combination, at 0.5 µM
# [22] = measured here: combination with cisplatin, at 0.5 µM
# [23] = measured here: combination with cisplatin, at 5 µM
smiles,measurement,setting,value
CN[C@@H]1CN(c2ccc3c(=O)c(C(=O)O)cn(-c4nccs4)c3n2)C[C@H]1OC,AC50,[1],0.91 µM (active)
same,AC50,[2],5.74 µM (active)
same,AC50,[3],9.1 µM (active)
same,inhibition,"[4]; at 0.5 µM, stronger effect = higher value",-19.9% (inactive)
same,inhibition,"[4]; measured here: combination with BGB IC20, at 0.005 µM",-32.1%
same,inhibition,"[4]; measured here: combination with BGB IC40, at 0.005 µM",-41.7%
same,inhibition,[4]; [19],-39.5%
same,inhibition,"[4]; measured here: combination with cisplatin, at 0.5 µM, stronger effect = higher value",-37.3%
same,inhibition,"[4]; measured here: combination with cisplatin, at 5 µM, stronger effect = higher value",59.3%
same,inhibition,"[5]; BGB combo, at 5 µM",99.1%
same,inhibition,[5]; at 0.5 µM,57% (inactive)
same,inhibition,"[5]; cisplatin combo, at 5 µM",99.4%
same,inhibition,[5]; [20],48.4%
same,inhibition,[5]; [21],56.4%
same,inhibition,"[5]; single agent, at 5 µM",99.6%
same,inhibition,"[6]; BGB IC20 combo, at 0.005 µM",19.2%
same,inhibition,"[6]; BGB IC40 combo, at 0.005 µM",-11.4%
same,inhibition,"[6]; BGB IC40 combo, at 0.05 µM",100%
same,inhibition,[6]; at 0.5 µM,-34.8% (inactive)
same,inhibition,"[6]; cisplatin combo, at 0.05 µM",100%
same,inhibition,"[6]; cisplatin combo, at 0.5 µM",-31.3%
same,inhibition,"[6]; cisplatin combo, at 5 µM",-34.3%
same,inhibition,"[6]; measured here: 5 uM single agent, at 5 µM",-6.89%
same,inhibition,[7]; at 0.5 µM,3.38% (inactive)
same,inhibition,[7]; [19],4.5%
same,inhibition,[7]; [22],47.4%
same,inhibition,[7]; [23],92.8%
same,inhibition,[8]; at 0.5 µM,51.4% (inactive)
same,inhibition,"[8]; measured here: with BGB IC20, at 0.5 µM",49.9%
same,inhibition,"[8]; measured here: with BGB IC20, at 5 µM",99.2%
same,inhibition,"[8]; measured here: with cisplatin IC20, at 0.5 µM",42.9%
same,inhibition,"[8]; measured here: with cisplatin IC20, at 5 µM",99.3%
same,inhibition,"[8]; single agent, at 5 µM",99.2%
same,inhibition,[9]; at 0.5 µM,18.1% (inactive)
same,inhibition,"[9]; measured here: combination with BGB at IC20, at 0.5 µM",27.9%
same,inhibition,"[9]; measured here: combination with cisplatin at IC20, at 0.5 µM",-2.11%
same,inhibition,[10]; at 0.5 µM,72.5% (inactive)
same,inhibition,"[10]; measured here: combo with BGB at IC20, at 0.5 µM",63.8%
same,inhibition,"[10]; measured here: combo with cisplatin at IC20, at 0.5 µM",74.4%
same,inhibition,[11]; at 0.5 µM,14.7% (inactive)
same,inhibition,"[11]; measured here: inhibition with BGB combination, at 0.05 µM",-25.3%
same,inhibition,"[11]; measured here: inhibition with cisplatin combination, at 0.05 µM",-22.6%
same,inhibition,[12]; at 0.5 µM,-28.9% (inactive)
same,inhibition,[12]; [22],-26%
same,inhibition,[12]; [23],34.8%
same,inhibition,[13]; at 0.5 µM,25.6% (inactive)
same,inhibition,"[13]; measured here: BGB combination, at 0.5 µM",14%
same,inhibition,"[13]; measured here: BGB combination, at 5 µM",70.2%
same,inhibition,"[13]; measured here: cisplatin combination, at 0.5 µM",8.1%
same,inhibition,"[13]; measured here: cisplatin combination, at 5 µM",85.8%
same,inhibition,"[14]; BGB combination, concentration series, at 5 µM",94.6%
same,inhibition,[14]; at 0.5 µM,13.7% (inactive)
same,inhibition,"[14]; cisplatin combination, concentration series, at 5 µM",98.3%
same,inhibition,[15]; at 0.5 µM,33.4% (inactive)
same,inhibition,"[15]; measured here: combo with BGB IC20, at 0.5 µM",29%
same,inhibition,"[15]; measured here: combo with cisplatin IC20, at 0.5 µM",13.3%
same,inhibition,[16]; at 0.5 µM,-20% (inactive)
same,inhibition,"[16]; cisplatin combination, at 0.5 µM",-18.3%
same,inhibition,"[16]; cisplatin combination, at 5 µM",37.6%
same,inhibition,"[16]; measured here: BGB IC40 combination 0.05 uM, at 0.05 µM",-77.9%
same,inhibition,"[16]; single agent, at 5 µM",101%
same,inhibition,[17]; at 0.5 µM,-5.3% (inactive)
same,inhibition,"[17]; cisplatin combo, at 5 µM",84.6%
same,inhibition,"[17]; measured here: BGB IC40 combination, at 0.05 µM",-18.9%
same,inhibition,[17]; [22],32.1%
same,inhibition,"[17]; single agent, at 5 µM",87.5%
same,inhibition,[18]; at 0.5 µM,17.4% (inactive)
same,inhibition,[18]; [20],16.9%
same,inhibition,[18]; [21],16.4%
same,inhibition,"[18]; single agent, at 0.05 µM",9.09%
same,inhibition,"[18]; single agent, at 5 µM",99.7%
